Assay outcomes from PubChem.
Compounds with a hit are over-represented: about 8% of the library has one in this group of screens.
Lassa entry inh = qHTS for Inhibitors of binding or entry into cells for Lassa Virus; Lassa virus pseudotype entry inhibition, cell reporter; Potency, µM (doses to about 37.9 µM), for the others: at the highest dose activity change, negative = inhibition, actives largely listed as inhibitors; 1.2% of 300,000 active; calls by dose curve; tested in HEK293 cells; also: potency is read from the fitted curve at half-maximal effect; % is scaled to controls: 0 for no effect and ±100 for the full control effect; nearly all actives have a fitted effect of over 50% in size
FMDV inh = High Throughput Screening for Foot and Mouth Disease Virus Antivirals; FMDV antiviral cell-based qHTS; Potency, µM (top dose mostly 57.9 µM), without a hit: top-dose activity change, negative = inhibition, usual class: inhibitors; 1.2% of 410,000 active; calls by dose curve; tested in HEK293T cells; also: read-out not given here; potency is read from the fitted curve at half-maximal effect; % is scaled to controls: 0 for no effect and ±100 for the full control effect; nearly all actives have a fitted effect of over 45% in size
HCV inhibitor = qHTS Assay for Inhibitors of Hepatitis C Virus (HCV); Huh7.5.1 HCVcc-Cre infection, luciferase reporter, 44 h; Potency, µM (series often up to 41.8 µM), for inactives: at the highest dose activity change, negative = inhibition, most hits filed as inhibitors; AID 651820, 2012; 3.4% of 340,000 active; active = well fitted inhibition curve with a large enough effect; inconclusive = small, poorly fitted or top-dose-only effect, or another doubt; inactive = no such curve, though single readings can be large or run the other way; also: potency is read from the fitted curve at half-maximal effect; % is scaled to controls: 0 for no effect and ±100 for the full control effect
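Antiviral activity was scored by luciferase reporter output from cells infected with HCVcc-Cre (~0.5 moi) in presence of compound, 44 h infection period, cells seeded 1,000/well 4 h prior.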
HCMV inh = qHTS Assay for inhibitors of the human cytomegalovirus (HCMV); activity change, negative = inhibition, % at 57.5 µM; HFF cells, HCMV-luciferase reporter, 72 h; hits give low values; 4.5% of 410,000 active; in the data active = activity change below about -60%; inconclusive = no clear call, values can overlap the other calls; inactive = above about -39%; also: % is scaled to controls: 0 for no effect and ±100 for the full control effect
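Screen run at 2 compound doses on HFFs infected with reporter HCMV, MOI 1 PFU/cell. Luciferase activity from cell lysates at 72 h post infection gave inhibition relative to buffer-only and Salinomycin wells.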
Marburg entry inh = qHTS for inhibitors of binding or entry into cells for Marburg Virus; 1.8% of 300,000 active; AID 540276, 2011; Marburg virus pseudotyped entry inhibition, cell reporter; Potency, µM (doses to about 37.8 µM), for the others: top-dose activity change, negative = inhibition, actives largely listed as inhibitors; calls by dose curve; tested in HEK293 cells; also: potency is read from the fitted curve at half-maximal effect; % is scaled to controls: 0 for no effect and ±100 for the full control effect
SARS PLP yeast = qHTS of Yeast-based Assay for SARS-CoV PLP | S. cerevisiae expressing SARS-CoV PLpro, growth rescue | Potency, µM (doses to about 32.9 µM), inactives show at the top dose activity, positive = growth rescue, hits mostly activators | 0.19% of 330,000 active | AID 485353, 2010; calls by dose curve; also: potency is read from the fitted curve at half-maximal effect; 0% is about no effect; nearly all actives have a fitted effect of over 55% in size
An asterisk follows results filed as active; ? = inconclusive; nt = no result shown; [ ] = remark or other dose.

SMILES	Lassa entry inh	FMDV inh	HCV inhibitor	HCMV inh	Marburg entry inh	SARS PLP yeast
Cn1cc([C@]2(O)C(=O)Nc3ccc(Br)cc32)c2ccccc21	nt	-9%	nt	-2	nt	nt
Cn1c(=N)n(CC(=O)c2ccc(F)cc2)c2ccccc21	?	-24%	?	?	?	0%
Cc1cc(Cl)ccc1OCC(=O)NC(=S)Nc1ccc(Cl)cn1	nt	16%	15%	-1	nt	-2%
COc1ccc(-c2nc3cnc(Nc4cccc(OC(F)(F)F)c4)cc3n2C)cc1OC	nt	nt	nt	7	nt	nt
COc1cc(NC(=O)COc2ccc(-n3cnnn3)cc2)cc(OC)c1OC	25%	?	11µM*	-6	-9%	2%
C=C1CCC[C@]2(C)C[C@H]3OC(=O)C(CN(Cc4ccc(OC)c(OC)c4)CC(C)O)[C@H]3CC12 (stereo partly specified)	nt	?	-27%	-99*	nt	2%
CCOc1ccc(C(=O)NCCCCNC(=O)c2ccc(OCC)cc2)cc1	22%	34%	?	47	28%	2%
Cc1cc(C)c(NC(=O)CSc2ncc(S(=O)(=O)c3ccc(C(C)(C)C)cc3)c(=O)[nH]2)c(C)c1	nt	-26%	nt	20	12%[46.1 µM]	nt
Cc1ccc(S(=O)(=O)N2CCCc3cc(NC(=O)c4ccc(F)c(F)c4)ccc32)cc1	-2%[46.1 µM]	-21%	nt	-18	nt	nt
CC1=C(C(=O)Nc2ccc(C)cc2C)C(c2ccc(C)o2)NC(=S)N1 (stereo unspecified)	9%	-8%	?	-1	6%	-3%
CCN(CC)c1ccc(/C=N/NC(=O)c2ccco2)c(O)c1	nt	62%	?	-103*	nt	-7%
CCc1nn(CC(=O)NCCc2ccc(SC)cc2)c(=O)c2cc3sccc3n12	nt	12%	nt	-8	-17%[46.1 µM]	nt
CCN(CC)CCN1C(=O)/C(=C\c2ccc(Cl)c([N+](=O)[O-])c2)SC1=Nc1ccc(OC)cc1	?	25µM*	?	-99*	?	-9%
CC1CCCN(S(=O)(=O)c2ccc(C(=O)Nc3nnc(-c4ccccc4Cl)o3)cc2)C1 (stereo unspecified)	?	-13%	-9%	-98*	?	-15%
CCCC(=O)NC(=S)Nc1ccc(Cl)cn1	?	65%	0%	-69*	?	19%
C/C(=N\Nc1cc(C)nc(-c2ccccc2O)n1)c1ccccc1O	nt	-21%	11µM*	-38	nt	0%
CCOC(=O)c1sc2nc(C)nc(NCc3ccc(Cl)cc3)c2c1C	?	?	?	-68*	-20%	-1%
COc1cc(CNC(C)(C)CO)cc(Br)c1OCc1ccc(Cl)cc1Cl	?	?	10µM*	-99*	13µM*	-35%
Cc1cccc(-c2nc3c(c(SCC(=O)N4CCOCC4)n2)Cc2c(CO)cnc(C)c2O3)c1	?	-11%	11µM*	nt	?	-1%
O=C(CSc1nc(-c2ccc(Cl)cc2)cs1)Nc1cccc([N+](=O)[O-])c1	nt	5%	13µM*	-27	nt	-22%
O=C(COc1cccc(C(F)(F)F)c1)Nc1cccnc1	nt	-10%	1%	-85*	nt	-2%
COc1cc(/C=C/C(=O)O)ccc1OS(=O)(=O)c1cc(C)ccc1C	10%	-2%	40%	0	2%[46.1 µM]	-1%
Cn1nc(-c2ccccc2)c(CO)c1Oc1ccc(F)cc1	-5%	-23%	-24%	-29	?	-2%
N=c1n(CCN2CCCC2)c2ccccc2n1CC(O)c1ccco1 (stereo unspecified)	?	-2%	?	-22	?	1%
COc1cccc(C(=O)N2CCN(CCCc3ccccc3)CC2)c1OC	?	?	35µM*	?	-18%	7%
SMILES	Lassa entry inh	FMDV inh	HCV inhibitor	HCMV inh	Marburg entry inh	SARS PLP yeast
O=C(O)CCC(=O)Nc1ccccc1C(=O)Nc1ccccc1	-5%	25%	13%	37	19%	15%
CCC(C)Sc1nc2c(c(=O)[nH]1)C(c1cccs1)C1=C(CCCC1=O)N2 (stereo unspecified)	nt	-28%	-2%	-93*	nt	0%
O=C(Nc1ccc2c(c1)OCCO2)Nc1ccc2c(c1)OCO2	8.9µM*	-35%	-8%	40	?	1%
CCC[C@H]1[C@H](NCc2cccs2)CC[C@@]23CCCN2C(=O)CCC[C@@H]13	nt	nt	nt	6	nt	nt
CCn1cc([N+](=O)[O-])c(C(=O)N2N=C(c3ccc(OC)cc3OC)CC2c2ccccc2O)n1 (stereo unspecified)	?	-7%	-7%	24	-12%	?
CCOC(=O)C1(CCCc2ccccc2)CCN(Cc2cnc(C)s2)CC1	?	?	?	31	?	-1%
O=C(c1ccccc1Nc1ccc(SC(F)F)cc1)N1CCCCCC1	?	-22%	?	-101*	-5%	-25%
